Results: PubChem BioAssay AID504333 (National Center for Advancing Translational Sciences (NCATS), 2011)
Out of some 360,000 compounds screened, about 16,000 (4.4%) were called active. Another 9% or so got no clear call; they are omitted. Calls follow the shape of the dose curve; as a rule, active = well fitted inhibition curve with a large enough effect; inconclusive = small, poorly fitted or top-dose-only effect; inactive = no such curve, though single readings can be large or run the other way. The list comes from a sample in which actives are over-represented; it also holds similar structures and randomly drawn compounds. A call without a number means that no potency is given here.

These compounds were tested against Bromodomain adjacent to zinc finger domain protein 2B (Homo sapiens) (UniProt Q9UIF8) (assay: qHTS Assay for Inhibitors of BAZ2B). Conditions: AlphaScreen BAZ2B-H3K14Ac peptide displacement; series mostly up to 114 µM.
Outline: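 BAZ2B (50 nM) with biotin-H3(5-23)K14Ac peptide (50 nM) in PBS pH 7.4, 0.01% Tween-20, preformed 30 min, then compound 30 min at room temperature; top concentration 110uM. AlphaScreen streptavidin donor/nickel chelate acceptor beads (10 ug/mL final), 20 min dark, signal read.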
Also: nearly all actives have a fitted effect of over 60% in size.
Potency is read from the fitted curve at half-maximal effect.

Bromodomain adjacent to zinc finger domain protein 2B (Homo sapiens), sequence (Q9UIF8 whole entry, looked up, the tested form may be a part): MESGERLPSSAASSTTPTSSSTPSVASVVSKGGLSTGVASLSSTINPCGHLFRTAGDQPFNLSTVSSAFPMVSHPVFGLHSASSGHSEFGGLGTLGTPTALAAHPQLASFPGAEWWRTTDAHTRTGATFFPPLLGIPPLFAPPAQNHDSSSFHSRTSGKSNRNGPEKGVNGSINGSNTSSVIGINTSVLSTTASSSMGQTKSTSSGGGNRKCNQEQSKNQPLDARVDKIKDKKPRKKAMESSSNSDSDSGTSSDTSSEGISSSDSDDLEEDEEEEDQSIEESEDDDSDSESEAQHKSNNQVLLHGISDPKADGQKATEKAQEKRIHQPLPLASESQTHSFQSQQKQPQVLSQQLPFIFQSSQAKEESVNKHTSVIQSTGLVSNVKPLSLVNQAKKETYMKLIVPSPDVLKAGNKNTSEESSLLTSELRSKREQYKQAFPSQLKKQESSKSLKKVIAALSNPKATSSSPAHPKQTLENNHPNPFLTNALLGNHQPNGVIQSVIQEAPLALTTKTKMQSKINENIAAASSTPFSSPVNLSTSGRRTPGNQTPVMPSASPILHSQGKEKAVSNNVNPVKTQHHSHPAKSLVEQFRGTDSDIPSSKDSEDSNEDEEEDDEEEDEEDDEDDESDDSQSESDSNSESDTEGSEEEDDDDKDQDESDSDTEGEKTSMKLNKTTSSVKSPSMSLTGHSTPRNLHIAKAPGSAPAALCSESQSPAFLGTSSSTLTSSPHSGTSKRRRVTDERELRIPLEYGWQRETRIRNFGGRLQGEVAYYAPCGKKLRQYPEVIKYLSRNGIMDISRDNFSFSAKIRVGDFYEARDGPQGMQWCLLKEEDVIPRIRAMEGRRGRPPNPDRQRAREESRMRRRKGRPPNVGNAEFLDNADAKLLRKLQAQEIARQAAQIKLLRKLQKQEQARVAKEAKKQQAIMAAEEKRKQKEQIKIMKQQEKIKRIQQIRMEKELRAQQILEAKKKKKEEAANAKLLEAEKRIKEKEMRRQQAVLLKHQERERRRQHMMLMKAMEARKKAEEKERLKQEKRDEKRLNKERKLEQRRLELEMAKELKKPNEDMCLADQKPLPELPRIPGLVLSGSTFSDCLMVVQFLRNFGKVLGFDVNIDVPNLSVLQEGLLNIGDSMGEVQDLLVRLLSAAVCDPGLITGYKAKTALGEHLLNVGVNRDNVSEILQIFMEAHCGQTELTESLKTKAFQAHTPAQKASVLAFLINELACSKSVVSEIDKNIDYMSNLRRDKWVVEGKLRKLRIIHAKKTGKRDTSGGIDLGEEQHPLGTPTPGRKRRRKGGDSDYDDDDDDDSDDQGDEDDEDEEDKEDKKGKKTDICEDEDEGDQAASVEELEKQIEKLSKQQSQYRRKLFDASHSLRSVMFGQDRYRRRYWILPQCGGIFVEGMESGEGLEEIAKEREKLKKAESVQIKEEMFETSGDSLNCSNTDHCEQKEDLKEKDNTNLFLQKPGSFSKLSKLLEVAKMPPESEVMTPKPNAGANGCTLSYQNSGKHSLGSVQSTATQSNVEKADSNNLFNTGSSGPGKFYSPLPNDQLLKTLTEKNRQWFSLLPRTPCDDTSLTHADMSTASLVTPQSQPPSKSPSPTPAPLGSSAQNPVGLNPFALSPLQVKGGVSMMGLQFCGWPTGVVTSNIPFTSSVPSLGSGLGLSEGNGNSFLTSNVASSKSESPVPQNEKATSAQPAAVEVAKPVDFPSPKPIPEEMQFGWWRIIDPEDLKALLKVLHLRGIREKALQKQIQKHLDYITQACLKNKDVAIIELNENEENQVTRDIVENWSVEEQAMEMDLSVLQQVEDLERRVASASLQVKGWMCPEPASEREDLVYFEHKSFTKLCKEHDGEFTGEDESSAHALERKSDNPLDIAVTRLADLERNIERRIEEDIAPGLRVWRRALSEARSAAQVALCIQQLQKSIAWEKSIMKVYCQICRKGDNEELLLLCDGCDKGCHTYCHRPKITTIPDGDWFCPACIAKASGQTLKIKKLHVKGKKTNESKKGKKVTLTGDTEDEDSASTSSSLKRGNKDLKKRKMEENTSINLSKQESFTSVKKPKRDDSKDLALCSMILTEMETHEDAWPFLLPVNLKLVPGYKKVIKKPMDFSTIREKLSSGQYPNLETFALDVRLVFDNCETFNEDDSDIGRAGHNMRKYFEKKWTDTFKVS

Compound | Potency
COc1ccccc1NC(=O)c1oc2ccccc2c1NC(=O)C(C)C | inactive
CCC1CCCCN1S(=O)(=O)c1ccc(NC(=O)c2cc(=O)c3ccccc3o2)cc1 (configuration not stated) | inactive
Cc1cccc(CC(=O)Nc2cccc(-c3cn4cccnc4n3)c2)c1 | inactive
COc1ccc(Cn2ccc3nc(C)c(C(=O)Nc4ccc(C)c(F)c4)cc3c2=O)cc1 | inactive
CCc1ccccc1NC(=O)N1CCC2(CC1)Oc1ccccc1C(=O)N2Cc1ccccc1F | inactive
CCc1ccc(NC(=O)c2cc3c(=O)n(Cc4cccnc4)ccc3nc2C)cc1 | inactive
Cc1ccc(-n2c3nc(=O)[nH]c(=O)c-3cc3c(Cl)cccc32)cc1 | inactive
CC(C)Cn1c(=O)c2ccccc2n2c(CCC(=O)N3CCN(c4cccc(Cl)c4)CC3)nnc12 | inactive
Cc1ccc(NC(=O)CSCC(=O)Nc2sccc2C#N)cc1 | inactive
COc1cccc(/C=N\NC(=O)C2=NNC(=O)C2C)c1O (configuration not stated) | 50.1 µM (active)
Cc1ccc(OCCCCN2CCCCC2)c(Br)c1 | 50.1 µM (active)
CC1CCN(S(=O)(=O)c2ccc3c(ccn3CC(=O)O)c2)CC1 | inactive
Cc1ccc(S(=O)(=O)n2nc(-c3ccc(Cl)cc3)nc2NCc2ccccc2)cc1 | inactive
CCn1c(CN2CCC(C)CC2)nc2cc(NC(=O)c3ccccc3[N+](=O)[O-])ccc21 | inactive
CCOC(=O)c1c(-c2ccc(OC)cc2)oc2ccc(OCc3ccc(C(=O)OC)cc3)cc12 | inactive
O=C(NCc1ccccc1Cl)C1CCN(S(=O)(=O)c2cccc3nonc23)CC1 | inactive
COc1ccc(CC(=O)N/N=C/c2cc([N+](=O)[O-])cc(Br)c2O)cc1 | inactive
COc1ccc2ccccc2c1CNCc1ccccn1 | 79.4 µM (active)
COC(=O)c1c(NC(=O)C(C)Oc2ccc(Cl)c(C)c2)sc(C)c1C (configuration not stated) | inactive
CCOCCCNC(=O)c1c(NC(=O)Cc2coc3ccc(C)cc23)sc2c1CCC2 | inactive
Cc1cc(C)c(C2C3=C(Nc4c2c(C)nn4-c2ccccn2)c2ccccc2C3=O)c(C)c1 (configuration not stated) | 10 µM (active)
O=C(OCc1cc(=O)n2nc(C3CC3)sc2n1)c1ccccc1Cl | inactive
CCN1/C(=C\c2ccc3ccccc3[n+]2CC)Sc2cc(C)ccc21 | 50.1 µM (active)
Cc1oc2c(C)c3oc(=O)c(CC(=O)N[C@@H](CC(C)C)C(=O)N[C@@H](Cc4ccccc4)C(=O)O)c(C)c3cc2c1C | 35.5 µM (active)
CCOC(=O)Cc1csc(NC(=O)CSc2ccc(Br)cc2)n1 | inactive
Cc1cccc(C(=O)N2CCc3cc(CNC(=O)Cc4ccc(F)cc4)ccc32)c1 | inactive

Compound | Potency
Oc1ccccc1N1CCN(C(=S)NCc2ccccc2)CC1 | inactive
Cc1ccc(CSc2nc3cccnc3n2Cc2ccc(C(=O)NC3CC3)cc2)cc1 | inactive
Brc1ccccc1C1Nc2cccc3cccc(c23)N1 | 44.7 µM (active)
COc1ccc(CCNC(=O)c2ccc3c(c2)nc(C)n3-c2ccc(Br)cc2)cc1OC | inactive
CCCCc1nn2c(=O)cc(COC(=O)c3ccccc3NC(=O)C(C)(C)C)nc2s1 | inactive
Cc1ccc(C)c(CNC(=O)c2cc3ccccn3n2)c1 | inactive
COCCN(Cc1ccco1)C(=O)Cn1ncc2c([nH]c3ccccc32)c1=O | inactive
COc1ccc(CCNC(=S)N2CCN(S(=O)(=O)c3ccc(Cl)cc3)CC2)cc1 | inactive
N#C/C(=C(\O)CCl)c1nnc2n1CCCCC2 | 79.4 µM (active)
CCOc1ccc(C(=O)N2CCN(CCc3ccccn3)CC2)cc1 | inactive
Cc1ccc(C(=O)NNC(=O)c2cccs2)cc1 | inactive
Cc1ccc(N(CC(=O)NCC(C)c2ccccc2)S(=O)(=O)N(C)C)cc1 (configuration not stated) | inactive
CC(C)c1ccc(Cn2c(COc3ccccc3)nc3ccccc32)cc1 | inactive
Cc1cnc(NC(=O)C2CCCC2)s1 | inactive
O=C(CCC1N=C2c3ccccc3N=C(SCc3ccccc3F)N2C1=O)NCCc1ccccc1 (configuration not stated) | inactive
COc1ccc(NC(=O)C(c2ccccc2)N2Cc3ccccc3C2=O)cc1 (configuration not stated) | inactive
CCN(CC)c1nn2c(=O)c(C(=O)NCCc3ccccc3)cnc2s1 | inactive
CCNS(=O)(=O)c1ccc(NC(=O)CSc2nc(-c3ccco3)cc(C(F)(F)F)n2)cc1 | inactive
Clc1cccc(Cl)c1OCCOCCNCc1ccccc1 | 56.2 µM (active)
COC(=O)COc1ccc2c(c1C)O/C(=C\c1ccco1)C2=O | 50.1 µM (active)
COc1ccc(C2C(C#N)=C(N)Oc3n[nH]c(C)c32)cc1CN1CCN(c2ccc(F)cc2)CC1 (configuration not stated) | 50.1 µM (active)
CCOc1ccccc1C(=O)NCc1ccc2c(c1)CCN2C(=O)c1ccc(F)cc1 | inactive
CC(Nc1ccc(-c2nc(-c3ccco3)no2)cc1[N+](=O)[O-])c1ccccc1 (configuration not stated) | 79.4 µM (active)
CCc1ccc2oc(-c3ccc(C)c(NC(=O)/C=C/c4ccco4)c3)nc2c1 | inactive
Cc1ccc(-n2[nH]c(C)c(/C=N/N3C(=O)c4cccc5cccc(c45)C3=O)c2=O)cc1 | inactive
O=C(NCCCn1ccnc1)c1cc(Br)c(Br)s1 | inactive

Compound | Potency
O=C(c1ccncc1)N1CCN(c2ccc3ccccc3n2)CC1 | inactive
COc1ccccc1C(=O)N1CCN=C1SCc1cccnc1 | inactive
Cc1cccc2nc(-c3ccc(Cl)s3)c(Nc3ccc4c(c3)OCCO4)n12 | 12.6 µM (active)
Cc1ccc(SCC(=O)Nc2ccc3oc(-c4ccccc4F)nc3c2)cc1 | inactive
CCOC(=O)c1[nH]cnc1C(=O)NC1CCCCC1 | 50.1 µM (active)
CN(C)c1ccc(C(CNC(=O)c2ccc(F)cc2)c2c[nH]c3ccccc23)cc1 (configuration not stated) | 12.6 µM (active)
CCc1ccc(C(=O)NN=C2CCCCCC2)s1 | inactive
O=C(NCCc1ccc(Cl)cc1)c1ccc2c(c1)N(Cc1ccc(F)cc1)C(=O)CS2 | inactive
CCc1ccc(NC(=O)CN2C(=O)C(c3ccccc3)=NC23CCCCCC3)cc1 | inactive
COC(=O)c1ccc(NC(=O)CCc2c(C)nc3c(c(C)nn3-c3ccc(C)cc3)c2C)cc1 | inactive
CCOc1cccc2sc(N3CCN(C(=O)C4CC4)CC3)nc12 | inactive
COc1ccc(Cc2nc3ccc(C(=O)NCc4ccccc4Cl)cc3o2)cc1 | inactive
COc1ccccc1/C=N/N1CCN(Cc2ccccc2Cl)CC1 | 44.7 µM (active)
CC(=C1C(=O)c2ccccc2C1=O)N1CCN(c2ccccn2)CC1 | inactive
O=C(O)C1CCN(c2ccc([N+](=O)[O-])cc2[N+](=O)[O-])CC1 | 56.2 µM (active)
Cc1ccc(Cl)cc1NC(=O)COC(=O)CC(C)(C)C | inactive
Cc1cccc(CCNC(=O)c2ccc3c(c2)nc2n3CCC(C)C2)c1 (configuration not stated) | inactive
COc1ccccc1OCC(O)CN1CCOCC1 (configuration not stated) | inactive
COc1ccc(NC(=O)Cn2c(=O)cc(C)c3c(C)nn(-c4cccc(Cl)c4C)c32)cc1OC | inactive
CN1CCN(c2ccc(NC(=O)c3ccccc3)cc2)CC1 | inactive
O=C(CSc1nc(=O)n(Cc2cccnc2)c2c1CCC2)Nc1ccc(F)cc1F | inactive
Cc1ccccc1C(=O)Nc1cc(C)c(O)c(-c2nc3ccccc3o2)c1 | inactive
CC1CCN(S(=O)(=O)c2nnc(NC(=O)COc3ccccc3F)s2)CC1 | inactive
O=C(CN1C(=O)S/C(=C\c2ccccc2Cl)C1=O)NC1C=CS(=O)(=O)C1 (configuration not stated) | inactive
CCCCn1c(=O)c(CCC(=O)OCC(=O)Nc2ccc(C)c(Cl)c2)nc2ccccc21 | inactive
CCOc1ccc(CNC(=O)C2CCN(c3nnc(-n4cccc4CNc4ccc(C)cc4)s3)CC2)cc1OC | inactive

Compound | Potency
CCCC(=O)Nc1cc(C(=O)NCc2ccc(OC)cc2)ccc1S(=O)(=O)c1ccc(Cl)cc1 | inactive
COc1cc(C(=O)N[C@@H](C)C(=O)NCc2ccco2)cc(OC)c1OC | inactive
Cc1ccc(NC(=O)c2cc(S(=O)(=O)NCCC3=CCCCC3)ccc2F)cc1C | inactive
Cc1ccc(OCCSc2nc3ccc(NC(=O)COc4ccc(C)cc4)cc3s2)cc1 | inactive
CCOC(=O)CSC1=Nc2ccccc2C2=NC(CCC(=O)NCc3ccc(F)cc3)C(=O)N12 (configuration not stated) | inactive
CC(C)(C)N(CC#CCC(O)(c1ccccc1)C1CCCC1)CCO (configuration not stated) | 79.4 µM (active)
Cc1oc2ccc(O)c(CN3CCC(C)CC3)c2c1C(=O)Nc1ccccc1 | inactive
CCc1ccc(CNC(=O)c2ccc(CS(=O)c3ccc(Br)cc3)o2)cc1 (configuration not stated) | inactive
O=C(CCc1ccccc1)NCc1ccc2c(c1)CCN2C(=O)c1ccccc1 | inactive
Cc1ccc(-c2nc(SCc3ccc(Br)cc3)n3[nH]c(=O)cc3n2)cc1 | 79.4 µM (active)
CCN(CC)CCNC(=O)c1cc2c(=O)oc3ccc(C)cc3c2s1 | inactive
COc1ccc(OC)c(CNC(=O)CN2C(=O)CCn3nc(-c4cn(C)c5ccccc45)cc32)c1 | inactive
Cc1ccc(CCNC(=O)c2ccc(CS(=O)(=O)Cc3cccc(C)c3)o2)cc1 | inactive
COc1cccc(-n2cc(C(=O)NCc3cccc(Cl)c3)c3ccccc3c2=O)c1 | inactive
O=C(O)c1ccc(N/N=C/c2cn(-c3ccccc3)nc2-c2cccs2)cc1 | 79.4 µM (active)
CCC(=O)N1CCc2cc(Br)cc(S(=O)(=O)Nc3ccc(C)cc3C)c21 | inactive
Cc1cccc(CNC(=O)c2cnc3sc(N4CCCCC4)nn3c2=O)c1 | inactive
Cc1cc(NC(=O)CSc2nnnn2-c2ccc(F)cc2)no1 | inactive
O=C1c2ccccc2NC(c2ccc(-c3cccc(Cl)c3)o2)N1O (configuration not stated) | inactive
CCOc1ccccc1CNC(=O)Nc1cn(CC(C)C)c(=O)c2ccccc12 | inactive
O=C(Cn1c(=O)nc(-c2ccccc2)c2cc(Cl)ccc21)NCc1ccc(Cl)cc1 | inactive
O=C(O)c1ccc(-n2nc(-c3ccccc3)c3ccccc3c2=O)cc1 | inactive
COc1ccc(NC(=O)C(=O)NCc2ccco2)cc1 | inactive
CC(=O)N1CCN(c2ccc(NCc3ccc(C(C)C)cc3)cc2)CC1 | 35.5 µM (active)
